Hits are enriched below; roughly 3.5% of the tested compounds scored in any of these assays.
mHTT CaM bind: mHTT-calmodulin interaction abrogation; AlphaScreen His-mHTT/GST-CaM binding, luminescence; inhibition, % at 15 µM; hit rate 3.6% among 190,000; AID 1671202;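 also: 0% = both proteins with DMSO and 100% = one protein alone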
Pf apPOL block: Pf-apPOL DNA polymerase inhibition; hit rate 0.25% among 210,000; Recombinant Pf-apPOL, molecular beacon fluorescence, 1.5 h; inhibition, % at 10 µM; AID 1794808
* hit, by the source's call; i = inactive; / = no result given; ! = not confirmed by another sample. Rule as the data show it: active = inhibition above about 50%; inactive = the rest.

SMILES	mHTT CaM bind	Pf apPOL block
CN(C)CCNC(=O)c1cc2c(n1C)CCN(Cc1ccccc1)C2	4.6	-3.1
Cc1ccccc1-n1nc2c(c1NC(=O)C1CCCCC1)CSC2	52.0*	-14.9
CCOc1ccc(-c2[nH]nc3c2C(c2ccccc2F)C(C#N)=C(N)O3)c(OCC)c1 (stereo not drawn)	51.0*	1.2
COc1ccc(OCC(=O)O/N=C(\N)c2ccncc2)cc1	i	-9.1
COc1ccc(C(=O)NC2CCN(c3cc(C)cc(C)c3)C2=O)cc1F (stereo not drawn)	0.8	2.2
COCOCCn1cc(CN2CCS(=O)(=O)N(Cc3ccc(-c4ccc(Cl)nc4)cc3)C(CC(C)C)C2=O)nn1 (stereo not drawn)	25.8	-26.8
Cc1ccc(NC(=O)Cc2nc(-c3ccccn3)n[nH]2)cc1C	95.7*	-15.1
CCC(=O)N1c2ccccc2-c2nnc(SC)nc2OC1c1ccco1 (stereo not drawn)	2.0	-69.9
O=C(NCCc1cccnc1)C1CCN(c2cnn(Cc3ccccc3)c(=O)c2)CC1	-5.8	-5.8
CC1=NN(c2cc(Cl)c(S(=O)(=O)O)cc2Cl)C(=O)C1	-0.4	3.3
COc1ccc(CN2CC(C(=O)NCc3ccccc3Cl)CC2=O)cc1 (stereo not drawn)	1.3	2.4
COc1ccccc1Nc1nc(-c2sc(C)nc2C)cs1	-5.5	5.2
COc1ccc(-c2cc3c(c4c2ccn4C)C2CCC3C2)cc1OC (stereo not drawn)	73.9*	0.9
CC1=NN(c2nc(-c3ccccc3O)cs2)C(=O)C1	97.5*	-5.8
COc1cccc(Nc2ccc3noc4c3c2C(=O)c2ccccc2-4)c1	58.0*	-22.7
CC(=O)N1CCN(c2cc(Oc3ccc(Cl)cc3F)ncn2)CC1	1.3	-10.2
O=C(c1ccccc1F)N1CCC(CCOc2ccccc2)CC1	5.7	-1.4
COc1cc2c(cc1OC)C(COc1ccc3c(C)cc(=O)oc3c1)N(C(=O)c1ccc(Cl)cc1)CC2 (stereo not drawn)	0.0	-0.2
CCOc1cc(/C=C2/SC(=Nc3ccccc3)NC2=O)ccc1O	45.0	-14.5
O=C(Nc1cccc(Cl)c1Cl)c1cc(S(=O)(=O)N2CCc3ccccc3C2)ccc1F	-1.0	-0.4
CC1(O)CCN(Cc2cc(F)c(F)cc2F)CC1N1CCCC1 (stereo not drawn)	4.0	-0.8
COc1ccc(C=C2Oc3cc(OCC(=O)c4ccc(OC)cc4)ccc3C2=O)cc1	-1.1	-3.4
Cc1cc2cc(CNC(=O)c3c(F)cccc3Cl)ccc2n1C	3.8	-22.8
COc1nonc1OC(C)CNc1ccc(Cl)cc1[N+](=O)[O-] (stereo not drawn)	18.0	-0.7
CCC1=NN(C(=O)c2cccc(C)c2O)C(O)(c2ccc(Br)cc2)C1 (stereo not drawn)	87.0*	-4.1
SMILES	mHTT CaM bind	Pf apPOL block
CCOC(=O)C1CCN(c2nc(-c3ccc(C)cc3)nnc2C)CC1	14.9	-2.7
COc1cc2nc(NC(=O)c3nc4ccccc4s3)sc2cc1OC	-11.1	-6.4
Cc1ccccc1COc1ccc(C2CC(=O)Nc3n[nH]c(C)c32)cc1 (stereo not drawn)	-4.8	4.9
N#Cc1c(N2CCOCC2)nsc1-c1ccccc1Cl	/	-7.7
O=c1cc(-c2ccccc2Cl)oc2c(NS(=O)(=O)c3cc(Cl)cc(Cl)c3O)ccc(O)c12	96.6*	36.0
COc1ccc(-c2ccc[nH]2)cc1	62.1*	-31.4
COc1cc([N+](=O)[O-])cc2onc(C3OCCO3)c12	1.0	-2.4
O=C(NCc1ccccc1)c1cn(-c2cccc(F)c2)nn1	-5.4	-5.0
COCCNC(=O)Cn1c(=O)n(-c2ccc(F)cc2F)c(=O)c2sccc21	0.0	1.2
CCCCNC(=O)CN1C(=O)/C(=C/c2ccccc2C)Sc2ccccc21	-4.0	-4.9
CC(=O)Nc1cc(C(=O)N2CCN(c3cc(C)ccc3C)CC2)c2ccc(C)nc2c1	100.0*	-15.8
Cc1ccnc(NC(c2cc(C)ccc2O)c2ccc3cccnc3c2O)c1 (stereo not drawn)	99.0*	-6.7
CC(C)(C)n1nc2c(c1NC(=O)COc1ccc(Cl)cc1Cl)CSC2	13.0	-3.1
COc1ccc(OC)c(/C=C/c2ccc3cccc(O)c3n2)c1	36.0	2.3
O=C(c1cccc(Cl)c1)N1CCC(=O)N([C@H](COCc2cccc(Cl)c2)Cc2ccccc2)CC1	100.0*	-6.4
O=C(CSc1cn(Cc2ccc(F)cc2)c2ccccc12)N1CCCCCC1	70.0*	-8.1
O=C(CSc1ncc(CO)n1CC(=O)NC1CC1)Nc1ccc(F)cc1F	-16.6	-3.3
c1ccc(-c2nc(SCC3COc4ccccc4O3)oc2-c2ccccc2)cc1 (stereo not drawn)	-13.3	/
Cc1cc(C)cc(-n2cc3c(c2-c2ccccc2)c(=O)n(C)c(=O)n3C)c1	36.0	83.4*
CCc1cccc2sc(NC(=O)c3ccc(S(=O)(=O)C(C)C)cc3)nc12	-6.6	-5.2
CNC(=O)COc1ccc(Nc2nnc(-c3ccc(C)cc3)c3ccccc23)cc1	67.0*!	-0.5
O=C(Nc1cnn(Cc2ccc(Cl)cc2Cl)c1)c1noc2c1CCCCC2	-3.1	-1.8
CCCN(CCC)c1c([N+](=O)[O-])cc([N+](=O)[O-])c2cccnc12	80.0*	-1.9
CCc1ccccc1NC(=O)c1ccc(-n2nncc2C)cc1	-12.1	0.1
Cc1cc2[nH]c(C(=O)Nc3ccc(F)cc3F)c(CN3CCCC3)c2s1	10.9	5.8
SMILES	mHTT CaM bind	Pf apPOL block
COc1ccc(-n2ccnc2SCC(=O)Nc2ccc(OC(F)(F)F)cc2)cc1	11.0	11.0
O=[N+]([O-])c1ccc(O)c(C=Nc2cccc3ncccc23)c1	26.0	-1.5
COc1cc2c(cc1OC)C(COc1ccc(F)cc1)N(C(=O)Cc1ccc(F)cc1)CC2 (stereo not drawn)	61.0*	-2.8
COc1ccc(OC)c(NC(=O)c2c(N)sc3c2CCC3)c1	40.9	-10.4
Cc1cc([N+](=O)[O-])ccc1-c1ccc(/C=C2/NC(=O)NC2=O)o1	54.0*	-3.6
COc1ccc(-c2c(-c3ccc(O)cc3O)n[nH]c2C)cc1	34.9	11.6
CN(C)c1ccc(CNC(=O)CN2C(=O)CCCc3ccccc32)cc1	10.2	-1.2
C=CCc1c(C)c(C#N)c2nc3ccccc3n2c1NCc1ccccn1	7.0	-32.3
COc1ccccc1Nc1nc(-c2cc(C)ccc2C)cs1	23.8	2.4
Cc1cc2c(N3CCCC(C(=O)NCc4cccc(Cl)c4)C3)nccc2s1 (stereo not drawn)	22.5	-5.1
CCN1C(=O)Cc2ccccc2C1C(=O)N1CCC(Cc2ccccc2)CC1 (stereo not drawn)	17.1	-4.4
O=C1C(N2CCOCC2)=CC(=NS(=O)(=O)c2ccccc2)c2ccccc21	72.0*	-6.1
COc1ccccc1C(=O)NCCn1cc(SCc2ccccc2F)c2ccccc21	21.0	-2.3
CCNC(=O)C1Cc2ccc(OC)cc2N2CCN(c3ccc(C)cc3)CC12 (stereo not drawn)	64.1*	1.3
O=C(c1n[nH]c2ccccc12)N1CCn2cnnc2C1	0.3	3.6
